In all, about 340,000 compounds went through this assay and about 1,400 (0.41%) were called active. The entries come from a sample that favours actives as a whole. Values without a mark were called inactive.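 The calls were made as follows: active = response above a set limit, near 3 SD of response in nonfluorescent compounds (cut at about 42% in these data); inactive = the rest.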
Biological target: Beta-2 adrenergic receptor (Homo sapiens) (UniProt P07550)
Assay: beta2AR agonists driving receptor internalization, primary screen, cell-based, FAP fluorogen, flow cytometry (AID 504454)
Conditions: Am2.2-beta2AR cells, hits give high values, concentration not given here

Chain of Beta-2 adrenergic receptor (Homo sapiens) (P07550 whole entry, looked up): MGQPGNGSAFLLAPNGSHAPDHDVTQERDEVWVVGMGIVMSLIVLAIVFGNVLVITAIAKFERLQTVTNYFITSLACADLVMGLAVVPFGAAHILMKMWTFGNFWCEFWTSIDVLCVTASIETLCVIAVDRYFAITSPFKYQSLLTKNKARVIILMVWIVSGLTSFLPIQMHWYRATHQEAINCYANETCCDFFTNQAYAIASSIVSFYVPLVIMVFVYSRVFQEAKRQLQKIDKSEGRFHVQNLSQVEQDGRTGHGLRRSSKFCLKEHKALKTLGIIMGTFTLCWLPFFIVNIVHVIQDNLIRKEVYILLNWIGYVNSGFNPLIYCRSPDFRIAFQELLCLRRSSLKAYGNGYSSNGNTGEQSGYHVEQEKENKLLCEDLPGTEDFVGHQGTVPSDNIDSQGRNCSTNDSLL

SMILES	response
CCN(CC)Cc1csc2ccc(Br)cc12	5.63%
COc1cc2c(cc1OC)C(/C=C/c1ccco1)=NCC2	-9.05%
CCn1c(CNc2ccc(OC)cc2)nnc1SCC(=O)c1ccc(OC)cc1	6.23%
CCCN(CCC)S(=O)(=O)c1ccc(C(=O)NNC(=O)c2cc(OC)c(OC)c(OC)c2)cc1	4.58%
CCOC(=O)c1c(-c2ccccc2)oc2cc(Br)c(O)c(C=O)c12	56.8% (active)
CCOC(=O)N/N=C/c1cn(Cc2ccccc2Cl)c2ccccc12	-0.12%
COc1ccc(CCNC(=O)C(=O)Nc2ccc3nc4n(c(=O)c3c2)CCCCC4)cc1OC	-7.18%
CC(=O)OCCOCn1cnn2c(=O)c(Br)c(C)nc12	-5.29%
COCC1CCN(C(=O)CCc2nnc(C3(c4ccc(Cl)cc4)CCC3)o2)C1 (centres undefined)	-4.25%
CC1=NOC(=O)/C1=C\c1ccccc1	10.9%
CCCOc1ccc(C2c3c(oc4cc(C)c(C)cc4c3=O)C(=O)N2CCCN2CCOCC2)cc1 (centres undefined)	-4.95%
COCCn1c(C)cc(C(=O)CSc2nnc(C3CC3)n2C2CC2)c1C	6.93%
CN1CCN(C(CNS(=O)(=O)c2cccs2)c2cccnc2)CC1 (centres undefined)	-2.41%
Cc1nn(Cc2ccccc2)c(C)c1C(=O)N1CCN(CC(=O)Nc2ccccc2Cl)CC1	4.22%
O=C(N/C(=C\c1ccc([N+](=O)[O-])cc1)C(=O)N1CCOCC1)c1cccc(Br)c1	3.33%
CCN1CCC2(CC1)N=C(c1ccc(F)cc1)C(=S)N2C(=O)c1ccc(C)cc1	85.6% (active)
CCOC(=O)[C@H]1[C@H]2COc3ccc(OC)cc3[C@@H]2N2C(=O)c3ccc(F)cc3NC(=O)[C@@]12C	-0.05%
CCN1CCN(C(=O)CSc2ccc(C)cc2)CC1	11.4%
O=S(=O)(Nc1ccc2cn[nH]c2c1)c1ccccc1	4.15%
COc1ccnc(Oc2ccccc2)c1-c1ncn[nH]1	1.34%

SMILES	response
CC(=O)Nc1ccc(Nc2c3ccccc3nc3ccccc23)cc1	51.1% (active)
O=C(Cn1nc(Cc2cccnc2)c2ccccc2c1=O)NCC1CCCO1 (centres undefined)	-13.8%
CN/C(=C\[N+](=O)[O-])NCCSCc1csc(CN(C)C)n1	-4.88%
COc1ccc2c(c1OC)C(=O)N(c1ccc(O)cc1)C2	5.16%
COc1ccc(CCOC2OC(CO)C(OC(=O)/C=C/c3ccc(O)c(OC)c3)C(O[C@H]3O[C@@H](C)[C@H](O)[C@@H](O)[C@H]3O)C2O)cc1O (some centres undefined)	1.58%
Cc1ccc2[nH]c(=O)c(CN(C)S(=O)(=O)c3cccc4nonc34)cc2c1	-5.68%
COc1ccc(CS(=O)/C(Cl)=C(/Cl)C(=O)Nc2ccc(OC)nc2)cc1 (centres undefined)	52.3% (active)
CCn1cc(/C=C(\NC(=O)c2ccc(C)cc2)C(=O)NCCN2CCOCC2)c2ccccc21	4.83%
CCc1cc(-c2nnc(SCC(=O)NC3CC3)n2C)cs1	-9.66%
CC(C)CC(=O)NC(=S)NNC(=O)c1cccc([N+](=O)[O-])c1	-4.1%
Cc1ccc(Cl)cc1NC(=O)CN1CCN(S(=O)(=O)N2CCOCC2)CC1	81.7% (active)
COc1ccccc1/C=C/C(=O)NC(=S)N1CCOCC1	-6.28%
CCN(CC)C(=O)CSc1nnc(CNc2ccc(F)cc2)n1Cc1ccco1	-1.42%
Cc1c(/C=N/N2C(=O)C3C4C=CC(C4)C3C2=O)c2ccccc2n1C (centres undefined)	-4.99%
COc1ccc(OC)c(/C=N/NC(=O)CSc2nnc(C)n2-c2ccccc2)c1	8.61%
Cc1cnc(C)c(N2CCN(C(=O)C3CCC(=O)N(CCc4cccc(F)c4)C3)CC2)n1 (centres undefined)	-4.11%
CCCOc1ccc(C(=O)C(CCC(CNCC)C(=O)c2ccc(OCCC)cc2)CNCC)cc1 (centres undefined)	46.1% (active)
CCCC(=O)Nc1nnc(CC(=O)OCC)s1	8.2%
CCN(CC)S(=O)(=O)c1ccc(N2CCCC2)c(NC(=O)c2ccc([N+](=O)[O-])o2)c1	5.38%
Cc1cc(C)c(S(=O)(=O)n2cc(C(C)C(N)C(=O)O)c3ccccc32)c(C)c1 (centres undefined)	3.12%

SMILES	response
COc1ccc(OC)c(CCNC(=O)CCn2ccc3cc(S(=O)(=O)N4CCCC4)ccc32)c1	1.18%
COc1cc(/C=C2/C(=O)ON=C2C)ccc1OCc1ccccc1F	88.8% (active)
Cc1ccc(-c2nnc(SCC(=O)N/N=C/c3cccs3)n2-c2ccc(C)cc2)cc1	-11.9%
O=C(COc1ccccc1F)Nc1nc(-c2ccccn2)cs1	-6.34%
Cc1nc2ccccc2c(C)c1C(=O)c1ccc(F)cc1	1.92%
Cc1ccc(N2C(=O)CC(N3CCSCC3)C2=O)c(C)c1 (centres undefined)	-0.71%
COc1cc(/C=C2\Oc3ccc(C#Cc4ccc(O)cc4)cc3C2=O)cc(OC)c1	-8.05%
N#Cc1cccc(NC(=O)COC(=O)c2ccccc2C(=O)c2ccc(Cl)c([N+](=O)[O-])c2)c1	46.3% (active)
COc1ccc(C[C@H]2CN3C(=NC[C@H]3C)N2CCNC(=O)CCC2CCCCC2)cc1	8.82%
CCOc1cc(/C=C2/N=C(c3ccc(C(C)(C)C)cc3)OC2=O)cc(Cl)c1OS(C)(=O)=O	-2.17%
COc1cc(OC)cc(C(=O)NNC(=O)CCOc2ccccc2OC)c1	4.38%
O=[N+]([O-])/C=C/c1ccc2c(ccn2Cc2ccccc2)c1	48.2% (active)
Cn1c(=S)sc2ccc3ccccc3c21	59.5% (active)
COc1ccc(CCNC(=O)CCc2ccccc2O)cc1OC	0.69%
Cc1nc2ccccc2c(C(=O)O)c1-c1ccccn1	5.02%
CCOc1cc(C)c(S(=O)(=O)NCc2ccccn2)cc1C	-7.14%
CCN1CCC(=NNC(=O)c2ccc(C)c([N+](=O)[O-])c2)CC1	2.52%
CCN(CC(=O)Nc1ccccc1C(F)(F)F)C(=O)CSCc1c(C)noc1C	-3.25%
Cc1nn(-c2ccccn2)c2c1C(c1ccncc1)C1=C(CC(C)(C)CC1=O)N2 (centres undefined)	-12.9%

Reference: PubChem BioAssay AID504454 (NMMLSC, 2011)
